PubChem BioAssay AID651582 (Sanford-Burnham Center for Chemical Genomics, 2012)
In all, about 230,000 compounds went through this assay and about 1,500 (0.65%) were called active.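 The calls were made as follows: active = pattern-corrected inhibition of lipid staining of at least 50% with the nuclear-stain viability signal not falling by more than 50%; inactive = the rest, inconclusive results apart.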 The full list was thinned out, with actives kept by preference.

Test: TAG lipid buildup reduction in H9c2 cells – cell-based, uHTS, fluorescence, primary screen (AID 651582);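 as to inhibition: 0% = DMSO wells and 100% = triacsin C control wells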
Settings: Nile Red lipid (TAG) fluorescence, at 12.5 µM, cells loaded with 200 µM oleic acid; DAPI nuclei signal change (viability), lower = more cytotoxic: measured here: DAPI nuclei count viability; inhibition: stronger effect = higher value

| Compound | DAPI nuclei signal change (viability), lower = more cytotoxic | inhibition |
| --- | --- | --- |
| Cc1nc2c(OCC(=O)C(C)(C)C)cccn2c1N(C)Cc1cccs1 | 21.8% | -5.32% (inactive) |
| Cc1cs/c(=N\N=C\c2ccc(O)cc2)n1Cc1ccco1 | -3.51% | -2.08% (inactive) |
| O=C(NCCN1CCOCC1)c1cc(-c2cccs2)nc2ccccc12 | 34.9% | 13.5% (inactive) |
| O=C(Nc1cc(Cl)ccc1N1CCOCC1)c1ccc(N2CCCC2=O)cc1 | -2.51% | 10.9% (inactive) |
| O=C(OC12CC3CC(CC(C3)C1)C2)c1ccc(NCc2cc(O)ccc2O)cc1 | -61.6% | 111% (inactive) |
| Cc1ccn(CC(=O)NC2CCCN(Cc3ccccc3F)C2)n1 (stereo unspecified) | 1.69% | -15.9% (inactive) |
| CC(=O)c1ccc(Oc2cc(C)nc(-n3nc(C)cc3C)n2)cc1 | -32.4% | 61.3% (active) |
| O=C(CCc1ccc(S(=O)(=O)N2CCOCC2)cc1)OCC(=O)c1ccc(Br)cc1 | 5.4% | -35.9% (inactive) |
| Cc1ccccc1NC(=O)CSc1nc2ccc(Nc3nc(N4CCOCC4)nc(N4CCOCC4)n3)cc2s1 | -7.17% | 62.6% (active) |
| O=C1OCC2=C1C(c1ccc(Cl)cc1)c1cc3c(cc1O2)OCO3 (stereo unspecified) | 6.8% | 11% (inactive) |
| Cc1ccc(-c2nc3ccccc3[nH]2)cc1NC(=O)c1sc2ccccc2c1Cl | 17.5% | 58.3% (active) |
| Cc1ccc(/C=N/NC(=O)CN2CCN(Cc3ccccc3)CC2)s1 | 1.3% | 2.92% (inactive) |
| CN(CC(=O)Nc1c(Cl)cccc1Cl)C(=O)CC1OC(=O)c2ccccc21 (stereo unspecified) | -7% | 2.91% (inactive) |
| Cc1cc(C)n(-c2cc(Oc3ccccc3)ncn2)n1 | 6.79% | -18.3% (inactive) |
| CC1(c2ccccc2)CC(C)(C)N(C(=O)c2cc([N+](=O)[O-])cc([N+](=O)[O-])c2)c2ccccc21 (stereo unspecified) | -2.38% | 54.1% (active) |
| CN(C)C(=S)N=c1ssc(=S)n1Cc1ccco1 | -24% | 51% (active) |
| CS(=O)(=O)c1ccc(C(=O)NNC(=O)c2cccs2)cc1 | -4.79% | -4.25% (inactive) |
| COC(C[C@H](O)CC(=O)COCc1ccccc1)OC | -39.1% | 53.8% (active) |
| CCN(CC)C(=O)CN(c1cccc([N+](=O)[O-])c1)S(=O)(=O)c1ccccc1 | -11.2% | 5.09% (inactive) |
| Brc1ccc(CN2CC[C@H]3C=CCc4cccc(c43)C2)cc1 | 12.5% | -54.7% (inactive) |
| Cc1nc2ccc(C(=O)O)cc2[nH]1 | 7.29% | -10.7% (inactive) |

| Compound | DAPI nuclei signal change (viability), lower = more cytotoxic | inhibition |
| --- | --- | --- |
| Cc1nnc(N/N=C/c2ccccn2)[nH]c1=O | -33.8% | 53.3% (active) |
| NC(=O)c1ncn([C@@H]2O[C@H](CN=C3NS(=O)(=O)c4ccccc43)[C@@H](O)[C@H]2O)n1 | -1.84% | 13.5% (inactive) |
| Cc1cc(N2CCN(c3ccccc3)CC2)nc(N2CCOCC2)n1 | -3.71% | 14.3% (inactive) |
| CC(C)CCOc1ccc(C(=O)Nc2cc(S(=O)(=O)N3CCOCC3)ccc2N2CCOCC2)cc1 | -52.3% | 65.1% (inactive) |
| O=C(Nc1ccccc1)Oc1cccc2cccnc12 | -22.4% | 63.4% (active) |
| O=C(Nc1ccc(-c2csc(Nc3cccc(C(F)(F)F)c3)n2)cc1)c1cccc(C(F)(F)F)c1 | -19.5% | 51.9% (active) |
| COc1ccc(Cl)cc1NC(=O)CN(C)C(=O)c1cc(-c2cccs2)nn1-c1ccccc1 | 3.57% | 2.51% (inactive) |
| CNC(=O)NC(=O)C(C)N1CCN(C/C=C/c2ccccc2)CC1 (stereo unspecified) | 3.57% | 4.65% (inactive) |
| COc1ccc(NC(=O)C(=O)NCC(=O)Nc2cccc(C(F)(F)F)c2)cc1 | -2.54% | 4.19% (inactive) |
| CCn1c2ccccc2c2cc(NC(=O)CNC)ccc21 | -1.08% | 10.2% (inactive) |
| CN(C)C(=O)c1cccc(-c2cnc3c(NC=O)cc(-c4ccc(F)cc4)cn23)c1 | -3.97% | 30.4% (inactive) |
| Cc1ccc(OCC(=O)Nc2ccc(-c3nc4ncccc4o3)cc2)cc1 | 18.7% | 14% (inactive) |
| O=C(Nc1ccc(C(=O)N2CCCCC2)cc1)c1cccc([N+](=O)[O-])c1 | 5.03% | 3.82% (inactive) |
| O=C(CCl)N(Cc1cccc([N+](=O)[O-])c1)c1cccc(Cl)c1 | 0.0094% | 53.5% (active) |
| COc1ccc(/C=C2\CCc3ccccc3C2=O)c(OC)c1OC | -2.46% | -5.18% (inactive) |
| CC(C)(C)OC(=O)C[C@@H]1C/C=C\C[C@@H](CC(=O)NCCO)C(=O)N[C@H](Cc2c[nH]c3ccccc23)COC1=O | 3.2% | -15.4% (inactive) |
| CN(Cc1c(F)cccc1Cl)C(=O)COC(=O)Cn1cnc2ccccc2c1=O | 0.959% | -10.1% (inactive) |
| CN(CCc1ccccc1)C(=O)c1cccc(NC(=O)Cc2ccc([N+](=O)[O-])cc2)c1 | -3.23% | -35% (inactive) |
| C=CCC[C@H](Cc1ccc(F)cc1)C(=O)OC[C@@H](Cc1c[nH]c2ccccc12)NC(=O)[C@H](CC=C)CC(=O)N[C@H](CO)Cc1ccccc1 | 1.3% | 20.3% (inactive) |
| COc1ccc(OC)c2sc(NC(=O)C3COc4ccccc4O3)nc12 (stereo unspecified) | -0.689% | -1.03% (inactive) |
| COc1ccccc1-c1nn(Cc2ccccc2)cc1C(=O)N1CCN(c2ncccn2)CC1 | -19.5% | 12.4% (inactive) |

| Compound | DAPI nuclei signal change (viability), lower = more cytotoxic | inhibition |
| --- | --- | --- |
| CC1(C)CC(=O)C=C(c2ccccc2CO)C1=O | -1.17% | -16.1% (inactive) |
| COc1cc(/C=C2\Oc3ccc(C#Cc4ccc(O)cc4)cc3C2=O)cc(OC)c1 | -0.886% | 120% (active) |
| COc1ccc2sc(-c3ccc(N(C)C)cc3)c(-c3ccc4cc[nH]c4c3)c2c1 | 224% | 24.3% (inactive) |
| CCOc1ccc(CN2CCN(Cc3ccc4cc(F)ccc4n3)CC2CCO)cc1 (stereo unspecified) | 1.54% | 7.07% (inactive) |
| O=C(COC(=O)c1ccc(F)cc1)NCC1COc2ccccc2O1 (stereo unspecified) | -0.149% | 4.29% (inactive) |
| O=C(CSc1n[nH]c(=O)n1-c1ccccc1)Nc1ccccc1C(F)(F)F | 4.07% | 6.49% (inactive) |
| Cc1ccc2nc(C)cc(N/N=C/c3ccc(F)cc3)c2c1 | 4.22% | 4.13% (inactive) |
| COc1ccc(C(=O)N(C)Cc2ccc(OC)c(OC)c2OC)cc1S(=O)(=O)N1CCOCC1 | -5.3% | 8.22% (inactive) |
| CCCC(=O)N1CCC1(C)C(=O)NS(=O)(=O)c1ccc(Cl)cc1 (stereo unspecified) | 2.06% | 6.55% (inactive) |
| Cc1ccc(/C=N/NC(=S)NC2CCCCC2)o1 | -2.44% | 15.8% (inactive) |
| Cc1cc(NC(=O)CSc2nc(C(C)C)nc3sc4c(c23)CCC(C)C4)no1 (stereo unspecified) | 1.86% | 65.3% (active) |
| C=CCn1c(CSc2nc3ccccc3s2)nnc1SCC(=O)NCc1ccco1 | -7.04% | -5.24% (inactive) |
| CC(=O)Nc1ccc(C(=O)Nc2cc(S(=O)(=O)N3CCOCC3)ccc2N2CCOCC2)cc1 | 4.58% | -8.64% (inactive) |
| CC(C)C(=O)N1CCC2(CC1)Oc1ccc(F)cc1C(=O)C21CC(c2ccccc2)=NO1 (stereo unspecified) | -26.9% | 60% (active) |
| COC(C[C@H](O)CC(=O)[C@@H](C)OCc1ccccc1)OC | 5.4% | -8.13% (inactive) |
| Clc1ccc(N/N=C/c2cccs2)nn1 | 3.1% | -6.69% (inactive) |
| C=CCOC(=O)N1CCC2CC1c1cc(-c3ccc(OC)cc3)ccc12 (stereo unspecified) | 8.41% | -34.5% (inactive) |
| C(=N/Nc1cc(N2CCOCC2)nc(N2CCOCC2)n1)/c1ccccc1 | -80.2% | 126% (inactive) |
| CNc1cncc(-c2ccc(NS(C)(=O)=O)cc2)n1 | -24.4% | 24.8% (inactive) |
| OCc1ccc(OCCCOc2cccc3cccnc23)cc1 | 12.3% | -32.6% (inactive) |
| COc1ccc(Cc2nnc(N/N=C/c3ccccc3O)[nH]c2=O)cc1OC | -27% | 50.4% (active) |
